Results on 13 compounds are retold here after PubChem BioAssay.

SMILES strings stand for the structures. Calls of active or inactive are those of the source.

The target of one assay is Albumin (Bos taurus) (UniProt P02769). The experiment in a line: compounds binding labelled BSA control protein – biochemical, small-molecule microarray, Alexa647 label, 635/667 nm fluorescence, artefact control for SMM control protein annotation, profiling panel (AID 1118).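 Also: score merges 667 nm emission intensity and signal-to-noise per printed compound spot.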 To be noted: BSA-A647 binding, fluorescence 635 nm, higher = more signal.
A short description of assay [1]: probe aXIP binding to arrayed compounds – biochemical, NeuroSMM set, 635/667 nm fluorescence, primary screen (AID 1119).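 Also: probe is the protein aXip251-270 applied at 1 µg/mL to compound-printed slides; binding of probe to printed compounds measured as 667 nm fluorescence plus signal to noise.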 The note with it: small-molecule microarray, higher = more signal, called active from +8 up or from −8 down.
Assay [2] can be described thus: probe aNOTCH3 binding on compound microarray – biochemical, small-molecule microarray, 635/667 nm fluorescence, primary screen (AID 1120).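 Also: probe is a biotin-tagged antibody raised against NOTCH3 rather than NOTCH3 protein; score merges spot fluorescence near 667 nm with spot signal to noise.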 The note with it: higher = more signal.
Assay [3] in a line: probe aNOTCH2 binding on compound microarray – biochemical, small-molecule microarray, 635/667 nm fluorescence, primary screen (AID 1121).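 Also: score merges feature fluorescence read at 667 nm with its signal to noise.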 To be noted: higher = more signal.
For assay [4], the target named is Carbonic anhydrase 2 (Homo sapiens) (UniProt P00918). Kind of assay: compounds binding carbonic anhydrase 2 – biochemical, small-molecule microarray, Alexa647-labelled CAII, profiling panel (AID 1122). To be noted: CAII-A647 binding fluorescence, higher = more signal.
Assay [5] in a line: COS7 lysate on small-molecule microarray, probe aHis, 635 nm (AID 1123).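 Also: z-score combines 667nm fluorescence intensity with signal-to-noise per printed compound spot.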 The note with it: COS7 cell lysate, fluorescence, higher = more signal.
The nature of assay [6]: probe aLAP1 signal on lysate-treated microarray – cell lysate, small-molecule microarray, COS7 lysate, primary screen (AID 1124).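 Also: lysate comes from COS7 cells expressing LAP1 and is applied at 0.3 µg/mL; score merges spot fluorescence near 667 nm with signal-to-noise over triplicate slides.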 The note with it: probe aLAP1, fluorescence, higher = more signal.
A further assay relates to Sam68 (KHDRBS1). The experiment in a line: compounds binding KHDRBS1 protein – biochemical, small-molecule microarray, 635 nm fluorescence, primary screen (AID 1125).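 Also: score merges 667 nm channel intensity with signal to noise over triplicate slides.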 The note with it: higher = more signal.
In assay [7] the test system is Chordin-like protein 2 (CHRDL2). Kind of assay: compounds binding chordin-like 2 – biochemical, small-molecule microarray, 635 nm fluorescence, primary screen (AID 1126).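 Also: printed compound slides probed with Chrdl2 protein at 4 µg/mL for 1 h at 4 C; score merges 667 nm emission intensity with signal to noise over three replicate slides.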 To be noted: fluorescence 635 nm, higher = more signal.
Assay [8] has as its target Concanavalin-A (Canavalia ensiformis) (UniProt P02866). Kind of assay: compounds binding concanavalin A lectin – biochemical, small-molecule microarray, Alexa647 label, 635 nm, artefact control for SMM control protein annotation, primary screen (AID 1127).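 Also: z combines 667 nm emission intensity with signal-to-noise across three replicate slides.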 To be noted: ConA-A647 binding fluorescence, higher = more signal.

Chain of Concanavalin-A (Canavalia ensiformis) (P02866 whole entry, looked up): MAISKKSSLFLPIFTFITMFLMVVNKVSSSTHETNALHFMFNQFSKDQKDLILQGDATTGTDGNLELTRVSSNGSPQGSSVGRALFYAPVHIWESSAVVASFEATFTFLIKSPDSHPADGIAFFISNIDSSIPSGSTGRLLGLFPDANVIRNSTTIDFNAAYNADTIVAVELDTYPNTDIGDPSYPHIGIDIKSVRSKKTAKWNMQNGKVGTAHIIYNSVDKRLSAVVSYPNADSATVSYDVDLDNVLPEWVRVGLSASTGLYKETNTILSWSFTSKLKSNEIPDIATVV
Chain of Albumin (Bos taurus) (P02769 whole entry, looked up): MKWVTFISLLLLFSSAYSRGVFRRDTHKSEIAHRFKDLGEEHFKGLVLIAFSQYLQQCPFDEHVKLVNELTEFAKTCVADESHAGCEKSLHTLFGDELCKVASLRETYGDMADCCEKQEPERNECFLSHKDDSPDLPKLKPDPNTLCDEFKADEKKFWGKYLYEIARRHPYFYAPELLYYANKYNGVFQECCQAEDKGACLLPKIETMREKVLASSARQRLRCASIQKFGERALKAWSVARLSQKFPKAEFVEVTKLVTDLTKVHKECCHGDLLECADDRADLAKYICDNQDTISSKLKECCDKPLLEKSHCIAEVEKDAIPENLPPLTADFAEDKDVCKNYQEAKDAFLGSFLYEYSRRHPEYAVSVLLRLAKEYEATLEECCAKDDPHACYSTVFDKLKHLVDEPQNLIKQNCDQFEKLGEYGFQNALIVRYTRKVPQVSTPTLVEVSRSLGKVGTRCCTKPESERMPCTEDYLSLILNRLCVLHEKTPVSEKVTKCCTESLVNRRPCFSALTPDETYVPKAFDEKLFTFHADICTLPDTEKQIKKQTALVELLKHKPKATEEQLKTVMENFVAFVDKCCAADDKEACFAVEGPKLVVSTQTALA

`COc1cc2c(cc1O)C(c1ccc(CN3CCCC3)cc1)N(Cc1cc3c(cc1Br)OCO3)CC2` (stereo not given): the composite z-score with Albumin (Bos taurus) was 0.905; in assay [2], -0.0089; in assay [3], -0.102; in assay [4], 0.891; in assay [5], 0.796; in assay [6] it was 0.119. Besides, the composite z-score in the assay on Sam68 (KHDRBS1) is -0.521; in assay [7], -0.0867; in [8] it was 0.655. For the same compound, the composite Z-score in assay [1] is 0.0698 (inactive).
As to `CCCCNC(=O)c1ccc(C#CC(C)(C)C)c(OC(C)=O)c1`, the composite z-score with Albumin (Bos taurus) was 0.691; in assay [2], 0.0744; in [3] it was -0.181; in assay [4] it was 0.728; in assay [5], -0.0302; in [6], -0.0555. In addition, the composite z-score in the assay with Sam68 (KHDRBS1) is 1.02; in assay [7] it was 0.641; in assay [8], 0.744. Further, the composite Z-score in assay [1] is 0.0956 (inactive).
Consider `C#Cc1cc2ccccc2oc1=O`, for which the composite z-score with Albumin (Bos taurus) is 0.683; in assay [2], -0.437; in [3], -0.126; in [4], 0.637; in [5], 0.688; in assay [6], 0.216. Also, the composite z-score was 0.343 in the assay with Sam68 (KHDRBS1), -2.62 in [7] and -0.486 in [8]. For the same compound, in assay [1], the composite Z-score is 0.207 (inactive).
Consider `COC(=O)[C@@]1(Cc2ccc(OC)cc2)[C@H]2c3cc(C(=O)N4CCCC4)n(CCc4c[nH]c5ccc(O)cc45)c3C[C@H]2CN1C(=O)c1ccccc1`, for which the composite z-score amounted to 0.863 with Albumin (Bos taurus); 0.298 in assay [2]; 0.0409 in [3]; 0.774 in assay [4]; 2.05 in assay [5]; 0.441 in assay [6]. For the same compound, the composite z-score is 1.34 with Sam68 (KHDRBS1), -0.135 in [7] and 0.992 in assay [8]. Besides, the composite Z-score in assay [1] was 0.714 (inactive).
Turning to `CCCC=C(CCC)[C@@H](NS(=O)(=O)c1ccc(C(F)(F)F)cc1)c1ccccc1`, the composite z-score with Albumin (Bos taurus) was -0.127; in [2] it was 0.149; in assay [3] it was 0.115; in assay [4], 0.0051; in [5] it was 1.34; in [6], -0.122. For the same compound, the composite z-score in the assay with Sam68 (KHDRBS1) was 0.42; in [7], -0.732; in assay [8], 0.277. Besides, the composite Z-score in assay [1] was 0.404 (inactive).
For the compound `C=CCC(OC(C)=O)[C@@H]1[C@@H](N(Cc2ccc(-c3ccccc3)cc2)C(=O)c2ccc(-c3ccccc3)cc2)c2cc(OCCCO)ccc2N1C(=O)c1ccc2ccccc2c1` (stereo not given in full), the composite z-score with Albumin (Bos taurus) is -0.186; in [2], -0.0208; in assay [3] it was -0.115; in [4], 0.212; in assay [5], 0.937; in [6], -0.129. For the same compound, the composite z-score is 0.352 with Sam68 (KHDRBS1), 0.0949 in assay [7] and -0.38 in [8]. For the same compound, the composite Z-score in assay [1] was -0.473 (inactive).
For `CCOC(=O)C[C@H]1[C@H](OC(=O)c2cc3ccccc3oc2=O)[C@@H](NC(=O)c2ccccc2)c2cc(OCCCO)ccc2N1C(=O)c1ccccc1`, the composite z-score with Albumin (Bos taurus) was -0.122; in [2], -0.0199; in assay [3] it was -0.147; in assay [4], -0.129; in assay [5], 0.236; in assay [6], -0.155. Moreover, the composite z-score worked out at 0.64 in the assay with Sam68 (KHDRBS1), 0.498 in assay [7] and 0.535 in [8]. For the same compound, the composite Z-score in [1] was 0.0916 (inactive).
As to `CCOC(=O)C[C@H]1[C@H](OC(=O)c2cc3ccccc3oc2=O)[C@@H](NC(=O)CC(C)C)c2cc(OCCCO)ccc2N1C(=O)c1ccc2ccccc2n1`, the composite z-score with Albumin (Bos taurus) was 0.42; in assay [2], 0.191; in assay [3], -0.237; in assay [4] it was 0.43; in [5], 1.04; in assay [6], 0.102. For the same compound, the composite z-score was 1.26 in the assay on Sam68 (KHDRBS1), 0.324 in assay [7] and 0.625 in [8]. Also, the composite Z-score in assay [1] was -0.077 (inactive).
Take `C=CCC(OC(C)=O)[C@@H]1[C@@H](N(Cc2ccc(-c3cccc(C(F)(F)F)c3)o2)C(=O)c2ccc(-c3ccccc3)cc2)c2cc(OCCCO)ccc2N1C(=O)Cc1ccc2ccccc2c1` (stereo not given in full): the composite z-score is -0.124 with Albumin (Bos taurus); -0.149 in [2]; -0.11 in assay [3]; -0.177 in assay [4]; 0.453 in assay [5]; -0.039 in assay [6]. The figures for the composite z-score (in the assay on Sam68 (KHDRBS1); in assay [7]; in [8]) were -0.421, -0.353 and -0.0333, respectively. Moreover, the composite Z-score in assay [1] is -0.274 (inactive).
On to `COc1ccc([Si](C)(C)[C@H]2[C@H](CC(=O)N(CCO)Cc3ccccc3)O[C@@]3(C(=O)N(C)c4c(Br)cc(C)cc43)[C@@H]2C)cc1`, for which the composite z-score with Albumin (Bos taurus) was 0.509; in assay [2], -0.0072; in assay [3], -0.179; in assay [4], 0.731; in assay [5], 1.07; in assay [6], 0.0123. The results for the composite z-score (with Sam68 (KHDRBS1); in [7]; in [8]) were 0.995, 1.27 and 0.652, respectively. Also, the composite Z-score in [1] was -0.324 (inactive).
`O=C1O[C@@H](c2ccccc2)[C@@H](c2ccccc2)N2[C@@H](c3ccc(O)cc3)[C@]3(C(=O)Nc4ccc(C#CCCO)cc43)[C@@H](C(=O)N3CCN(c4ncccn4)CC3)[C@H]12`: the composite z-score in the assay with Albumin (Bos taurus) is -0.777; in assay [2], 0.148; in [3], -0.457; in assay [4], 0.523; in assay [5] it was 0.457; in [6] it was -0.143. The figures for the composite z-score (in the assay on Sam68 (KHDRBS1); in assay [7]; in assay [8]) were 1.11, 1.14 and 1.12, respectively. The composite Z-score in [1] was 0.698 (inactive).
Take `CCCCN1CC=CC23O[C@@H]4/C=C\CCCOC(=O)C4[C@H]2C(=O)N(CCO)[C@@H]3C1=O` (stereo not given in full): the composite z-score is 0.634 with Albumin (Bos taurus); -0.426 in assay [2]; -0.161 in [3]; 0.321 in [4]; 1.1 in assay [5]; -0.0065 in assay [6]. The composite z-score in the assay on Sam68 (KHDRBS1) was 0.109; in [7], -1.08; in [8] it was -0.557. Besides, in assay [1], the composite Z-score is 0.257 (inactive).
Turning to `C=C[C@H](C)[C@H](OC(=O)Nc1ccc(SC)cc1)c1ccc(OCCO)cc1`, the composite z-score is 0.548 with Albumin (Bos taurus); -0.0647 in assay [2]; -0.0533 in assay [3]; 0.575 in assay [4]; 2.19 in assay [5]; 0.277 in [6]. In addition, the composite z-score with Sam68 (KHDRBS1) came out at 1.06; in assay [7], 0.516; in assay [8] it was 1.04. Besides, the composite Z-score in assay [1] is 2.78 (inactive).
